Hits are enriched below; roughly 6.3% of the tested compounds scored in any of these assays.
Autofluor 339: intrinsic fluorescence of library compounds, ex339/em460 – biochemical, MLSMR library, data from DPM-DC assay, artefact control, profiling panel. fluorescence fold increase at 10 µM. compound autofluorescence, ex339/em460 nm, NADH buffer; active compounds read high; 1 = no-compound wells, NADH background. actives 5.5% (n = 65,000);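 active = at 10 µM, mean starting fluorescence two-fold or more over control wells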;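 note: signal is the first read of a kinetic run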
Spn MK inh: inhibitors of Streptococcus pneumoniae mevalonate kinase | purified MK, PK/LDH-coupled NADH absorbance 340 nm | inhibition, % at 10 µM | actives 0.48% (n = 65,000) | AID 555;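 active = ranked among the strongest by inhibition in the single 10 µM screen, a fixed top-ranked set picked for dose follow-up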
Abs 340nm: compounds absorbing at 340 nm; compound absorbance at 340 nm, fold over control; 65,000 tested, under 10 active; fold change at 10 µM;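 active = at 10 µM dose, initial 340 nm absorbance at least 2 fold that of control wells; inactive = change under 2 fold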;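 note: initial absorbance extrapolated from kinetic A340 decline of NADH oxidation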
NADH enzymes: blocks coupling enzymes of NAD/NADH assays. IC50, µM (highest dose often 10 µM). actives 0.02% (n = 65,000). coupled PK/LDH NADH assays, four targets. AID 774;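 active = single-dose screening hits from any of four coupled enzyme assays that gave an IC50 when retested across doses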;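 note: the DPM-DC format reads NADH fluorescence rather than 340 nm absorbance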
PMK inhibit: blocks S. pneumoniae phosphomevalonate kinase; purified PMK, PK/LDH-coupled NADH absorbance 340 nm; inhibition, % at 10 µM; actives 0.49% (n = 65,000); AID 539;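 active = top-ranked compounds by inhibition in the single 10 µM screen, taking a fixed number of the strongest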
Spn DPM-DC inh: blocks S. pneumoniae diphosphomevalonate decarboxylase; purified DPM-DC, PK/LDH coupled NADH fluorescence; calls only at 10 µM; actives 0.49% (n = 65,000); AID 556;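 active = the 320 compounds with the highest percent inhibition in the single-dose primary screen, excluding strongly autofluorescent ones, cut at about 32% in these data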;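 note: kinetic rate of NADH fluorescence loss reporting ADP formed by the decarboxylase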
Of the large screens only hits and unclear results are named; the others gave an inactive call.

Cc1ccc(S(=O)(=O)c2cc3c(=O)n4cc(C)ccc4nc3n(CC3CCCO3)c2=N)cc1 (configuration not stated)	Autofluor 339 2.09
c1ccc2nc(-c3nc4ccccc4o3)ccc2c1	Autofluor 339 2.1 (not shown: Spn DPM-DC inh)
O=C(CSc1nc2ccccc2[nH]1)N1CCN(c2ccc(F)cc2)CC1	none
c1ccc2nc(N3CCOCC3)c(N3CCOCC3)nc2c1	none
COC(=O)c1ccccc1NC(=O)Nc1nnc(N2CCCCC2C)s1 (configuration not stated)	none
COCCN(Cc1cc2cc3c(cc2[nH]c1=O)OCO3)C(=O)c1cccs1	Autofluor 339 2.7, Spn DPM-DC inh active
CC1CCN(C(=O)CSc2ccc3nnc(-c4ccccc4)n3n2)CC1	Autofluor 339 2.25
COC(=O)/C=c1\sc2ncnn2c1=O	none
COc1cc(C(=O)N2CCC(n3cnc4cc(F)ccc43)CC2)cc(OC)c1OC	none
c1coc(-c2nnc(-c3cccs3)o2)c1	Autofluor 339 3.4 (not shown: Spn DPM-DC inh)
COc1ccccc1NS(=O)(=O)c1ccc(C)c(C(=O)NCC2CCCO2)c1 (configuration not stated)	none
Cc1c(/C=N/n2cnnc2)c2ccccc2n1CCOc1ccc(Cl)cc1	none
CCOC(=O)c1cnn2c(C)cc(-c3ccccc3)nc12	Autofluor 339 3.7 (not shown: Spn DPM-DC inh)
Cc1nn(-c2ccccc2)c2sc(C(=O)OCn3nnc4ccccc4c3=O)cc12	none
CCN1C(=O)c2ccc(-c3nc4ccccc4c(=O)o3)cc2C1=O	Autofluor 339 2.17 (not shown: Spn DPM-DC inh)
COCCOC(=O)c1c(C)oc2ccc(NS(=O)(=O)c3ccc(F)cc3)cc12	Spn DPM-DC inh active
Cc1cc(C)c2c(n1)nn1c(N3CCN(c4ccccc4)CC3)cc(C)nc21	Autofluor 339 3.17, Spn DPM-DC inh active
CCC(=O)N(Cc1cc2cc(OC)ccc2[nH]c1=O)c1cccc(C)c1	Autofluor 339 3
O=C(Nc1ccc(-c2nc3ccccc3o2)cc1)C1CCCO1 (configuration not stated)	Autofluor 339 2.08
CCC(OC(=O)CCc1nc2ccccc2[nH]c1=O)C(=O)c1ccccc1 (configuration not stated)	none
O=C(NCc1cccs1)c1csc2ccccc12	none
CCOC(=O)C1CCCN(Cc2ccccc2C)C1 (configuration not stated)	Spn MK inh 42.0
CCS(=O)(=O)N1CCC(C(=O)NCCc2ccccc2)CC1	PMK inhibit 25
CC(C)CCn1c(N)c(S(=O)(=O)c2cccs2)c2nc3ccccc3nc21	Autofluor 339 3 (not shown: Spn DPM-DC inh)
CCCc1nc2oc3c(NCC4CCCO4)ncnc3c2c2c1COC(C)(C)C2 (configuration not stated)	Autofluor 339 3.2
CCOc1ccccc1Oc1coc2cc(O)ccc2c1=O	Autofluor 339 4.7 (not shown: Spn DPM-DC inh)
CCc1nc(-c2cc3ccc(C)cc3[nH]c2=O)no1	Autofluor 339 4.5 (not shown: Spn DPM-DC inh)
CCOc1cc2[nH]c(=O)n(CC3CCC(C(=O)NC4CCCCC4)CC3)c(=O)c2cc1OCC (configuration not stated)	none
N#Cc1c(-c2ccco2)cc(-c2ccccn2)nc1N	Autofluor 339 3.7 (not shown: Spn DPM-DC inh)
COC(=O)c1cc(Cl)c(NS(=O)(=O)c2ccccc2)cc1OC	Spn DPM-DC inh active
Nc1c(S(=O)(=O)c2cccs2)c2nc3ccccc3nc2n1Cc1ccc2c(c1)OCO2	Autofluor 339 2.7, Spn DPM-DC inh active
COC(=O)c1ccc(-c2cc(C(=O)O)c3cc4c(cc3n2)OCCO4)cc1	Autofluor 339 4.9 (not shown: Spn DPM-DC inh)
Cc1cc(=O)oc2cc(OCC(=O)OCc3nnc(-c4ccccc4)o3)ccc12	none
Cc1cc2ccccc2c(=O)n1CC(=O)N(C)c1ccc(F)cc1	none
COc1ccc(Cl)cc1CN1CCN(c2nc(C)cc(C)c2C#N)CC1	none
CC1CCN(CCCNC(=O)c2coc3nc4ccccc4nc23)CC1	Autofluor 339 3.35 (not shown: Spn DPM-DC inh)
CCOc1ccc2nc3c(cc2c1)CN(CCCO)C(=NCCOC)S3	none
O=C(c1cc2nc(-c3ccco3)cc(C(F)(F)F)n2n1)N1CCN(c2ccccc2)CC1	none
O=c1[nH]c2cc3c(cc2cc1CN(CCCO)Cc1nnnn1Cc1ccc(F)cc1)OCO3	Autofluor 339 3.1, Spn DPM-DC inh active
CCn1ncc(Br)c1C(=O)Nc1sc2c(c1C(=O)OC)CCC2	Autofluor 339 2.5
Cc1cc(C)n2nc3nc4c(cc3c2n1)CCCC4	Autofluor 339 2.2 (not shown: Spn DPM-DC inh)
Cc1sc2ncnc(SCC(=O)NC(=O)NCc3ccco3)c2c1C	none
O=C(NCc1ccccc1)NC1CC2CCC(C1)N2Cc1ccco1 (configuration not stated)	none
Cc1ccc(-n2c(=O)c(C#N)cc3c(=O)n4ccccc4nc32)cc1	Autofluor 339 3.3 (not shown: Spn DPM-DC inh)
COC(=O)C1CCN(C(=O)COC(=O)CC(NC(N)=O)c2ccc(Cl)cc2)CC1 (configuration not stated)	none
CCCCCCNc1cc2n(c(=O)n1)CCc1cc(OC)c(OC)cc1-2	Autofluor 339 3.4 (not shown: Spn DPM-DC inh)
CCOC(=O)N1CCC(NC(=O)C(NC(=O)C2CCCCC2)C(C)C)CC1 (configuration not stated)	none
CC1CCC(N2CCN(S(C)(=O)=O)CC2)CC1 (configuration not stated)	none
CC1CN(S(=O)(=O)c2ccc(C(=O)Nc3nnc(-c4ccc5c(c4)CCCC5)o3)cc2)CC(C)O1 (configuration not stated)	Autofluor 339 2.1 (not shown: Spn DPM-DC inh)
Cc1ccc(C(=O)c2cc3c(cc2N)OCCO3)cc1	PMK inhibit 27.0
COc1ccc2[nH]cc(C3N4CC5(C)CN3CC(C)(C4)C5=O)c2c1 (configuration not stated)	Spn MK inh 48.0
CCOC(=O)c1[nH]c2ccc(OC)cc2c1NC(=O)CN1CCC2(CC1)OCCO2	Autofluor 339 3.9 (not shown: Spn DPM-DC inh)
O=C(O)c1cc(S(=O)(=O)O)ccc1O	none
O=C(NCCOc1ccccc1)c1cc2ccccc2o1	none
O=C(Nc1ccc(F)cc1F)c1noc2c1CCC2	none
CCOc1nc(-c2ccc(OC)cc2)ccc1-c1noc(-c2ccncc2)n1	Autofluor 339 2.96
CCOC(=O)N1C(=O)c2cc(OC)ccc2S1(=O)=O	NADH enzymes 19µM, PMK inhibit 29
Cc1ccc2c(c1)c1ncnc(N3CCC4(CC3)OCCO4)c1n2C	Autofluor 339 3.7 (not shown: Spn DPM-DC inh)
Cc1nn(C)c(C)c1NC(=O)CN1CCC(O)(c2ccc3c(c2)OCO3)CC1	none
CCc1nc2c(c(=O)[nH]1)C1(CCCC1)Cc1ccccc1-2	none
CCc1cc(=O)oc2cc(C)cc(O)c12	none
N#Cc1nc(COc2ccccc2)oc1N1CCN(c2cccc(Cl)c2)CC1	none
Cc1ccc(-c2cc(C(F)(F)F)n3ncc(C(=O)NCc4ccco4)c3n2)cc1	Spn DPM-DC inh active
O=C(O)c1cc(-c2ccccn2)n[nH]1	none
c1ccc(-c2nn3c(-c4ccco4)nnc3s2)nc1	none
Cc1cc2n(n1)C(c1ccc3c(c1)OCO3)Nc1ccccc1-2 (configuration not stated)	Autofluor 339 2.3
CC1=C(C#N)C(C(F)(F)F)(C(F)(F)F)N=C(c2ccco2)N1	none
Cc1nn(C/C(C#N)=N\O)c(C)[n+]1N	none
CCOC(=O)CC(=O)CSc1nnc2c(n1)[nH]c1ccccc12	PMK inhibit 34
CC(CN1CCCCC1)OC(=O)c1ccc(Cl)cc1 (configuration not stated)	none

Source: PubChem (SRMLSC)
